POLI inh – qHTS for Inhibitors of Polymerase Iota | Potency, µM (highest dose often 115 µM), for the others: at the highest dose activity, negative = inhibition, usual class: inhibitors | Pol iota fluorescent replication assay, 10 min | 390,000 compounds, 1% hits | DNA polymerase iota (Homo sapiens), Q9UNA4; also: potency is read from the fitted curve at half-maximal effect
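Pol iota at 10 nM preincubated 15 min with compounds at room temperature; reaction started with fluorescent substrate, 50 nM final. Fluorescence read kinetically at 0 and 10 min; buffer-only wells as negative control.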
Pol eta inh – qHTS for Inhibitors of Polymerase Eta; recombinant Pol eta, fluorescent DNA replication assay; Potency, µM (doses to about 114 µM), for inactives: at the highest dose activity change, negative = inhibition, actives largely listed as inhibitors; 390,000 compounds, 1.2% hits; AID 588591, 2011; also: potency is read from the fitted curve at half-maximal effect; % is scaled to controls: 0 for no effect and ±100 for the full control effect
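Pol eta (10 nM) was preincubated with compounds for 15 min at room temperature, after which fluorescent replication substrate (50 nM final) was added to start the reaction. Fluorescence was read kinetically at 0 and 10 min.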
FEN1 inh – qHTS Assay for the Inhibitors of Human Flap endonuclease 1 (FEN1) | P39748 | Recombinant FEN1 flap cleavage, fluorescence, 15 min | Potency, µM (titrated, usually from 114 µM), for inactives: top-dose activity change, negative = inhibition, hits mostly inhibitors | 390,000 compounds, 0.35% hits | AID 588795, 2011; also: potency is read from the fitted curve at half-maximal effect; % is scaled to controls: 0 for no effect and ±100 for the full control effect; nearly all actives have a fitted effect of over 65% in size
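Recombinant FEN1 (10 nM) was preincubated with pin-transferred compounds for 15 min at room temperature, then flap DNA substrate (50 nM final) was added. Plates were read at 0 and 15 min, and normalized concentration–response data were fitted to a four-parameter Hill equation.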
Pol beta inh – qHTS Assay for Inhibitors of DNA Polymerase Beta | P06746 | Pol beta primer extension/strand displacement, fluorescence kinetic | Potency, µM (top dose mostly 114 µM), for inactives: top-dose activity change, negative = inhibition, actives largely listed as inhibitors | 340,000 compounds, 1.3% hits | AID 485314, 2010; also: potency is read from the fitted curve at half-maximal effect; % is scaled to controls: 0 for no effect and ±100 for the full control effect
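Kinetic readout of DNA synthesis with strand displacement by Pol beta. Compound and 10 nM enzyme sit 15 min at room temperature; 50 nM substrate starts the reaction, read immediately and at 10 min.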
PI5P4K alpha inh – qHTS for Inhibitors of phosphatidylinositol 5-phosphate 4-kinase (PI5P4K). PI5P4Kalpha enzyme, ADP-Glo luminescence, 60 min; stronger effect = lower value. 330,000 compounds, 1.2% hits. max response, %. Phosphatidylinositol 5-phosphate 4-kinase type-2 alpha (Homo sapiens), P48426; active = max response of -50% or lower; inconclusive = between -30% and -50%; inactive = -30% or higher; also: value at the top dose of about 77 µM; % is scaled to controls: 0 for no effect and ±100 for the full control effect
Target sequence (P48426 whole entry, looked up): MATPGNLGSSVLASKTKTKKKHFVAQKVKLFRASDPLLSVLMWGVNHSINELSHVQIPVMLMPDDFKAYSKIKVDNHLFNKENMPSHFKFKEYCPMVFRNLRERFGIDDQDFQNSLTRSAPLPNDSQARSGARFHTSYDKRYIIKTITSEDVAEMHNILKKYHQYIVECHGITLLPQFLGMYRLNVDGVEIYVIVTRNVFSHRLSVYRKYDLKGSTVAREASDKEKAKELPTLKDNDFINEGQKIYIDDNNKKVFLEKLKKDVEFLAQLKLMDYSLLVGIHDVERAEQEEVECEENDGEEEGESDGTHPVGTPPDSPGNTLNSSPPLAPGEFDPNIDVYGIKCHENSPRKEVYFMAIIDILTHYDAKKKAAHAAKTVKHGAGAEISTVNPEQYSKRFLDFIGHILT
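PI5P4Kalpha ADP-Glo assay; 5 microM ATP final; 60 min RT reaction; HEPES pH 7.4/EGTA/CHAPS, 5% DMSO; controls lacking substrate or enzyme; luminescent end-point.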
Pol kappa inh – qHTS for Inhibitors of Polymerase Kappa; AID 588579, 2011; purified Pol kappa, fluorescent DNA synthesis assay, 10 min; Potency, µM (titrated, usually from 107 µM), for inactives: at the top dose activity, negative = inhibition, actives largely listed as inhibitors; DNA polymerase kappa (Homo sapiens), Q9UBT6; 400,000 compounds, 0.53% hits; also: potency is read from the fitted curve at half-maximal effect; % is scaled to controls: 0 for no effect and ±100 for the full control effect
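Pol kappa 10 nM + cpd, 15 min RT; start w/ substrate 50 nM final; fluorescence kinetic read, 0 and 10 min. Neg ctrl: buffer, no enzyme.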
ADP-Glo interf – qHTS for Inhibitors of PI5P4K: ADP-Glo counter assay; shares compounds with PI5P4K alpha inh; ADP-Glo detection counter-screen, luciferase luminescence, no enzyme; Potency, µM (top dose mostly 76.9 µM), for the others: top-dose activity change, negative = inhibition, hits mostly inhibitors; 1,100 tested, under 10 active; AID 743285, 2014
The depositor's hits bear a star; [ ] = another dose, or the depositor's remark. A selection: hits, their analogues and other compounds. The true share with any hit is near 2.8%. Unless noted, calls follow the shape of the dose curve; as a rule, active = well fitted curve in the direction sought with a large enough effect; inconclusive = small, poorly fitted or top-dose-only effect, or another doubt; inactive = no such curve, though single readings can be large; an effect the other way counts as inactive or inconclusive.

What do the screens show for `COc1ccccc1-c1coc2cc(O)cc(O)c2c1=O`?
POLI inh: 12.0%; Pol eta inh: -1.6%; FEN1 inh: -14.9%; Pol beta inh: 21.3%; PI5P4K alpha inh: 3.8; Pol kappa inh: -2.8%

Results for CN1CCN(C(c2ccc(Br)cc2)c2cc(Cl)c3cccnc3c2O)CC1 (stereo unspecified) ?
POLI inh: 43.3%; Pol eta inh: -24.8%; FEN1 inh: inconclusive; Pol beta inh: 13.5%; PI5P4K alpha inh: -84.3*; Pol kappa inh: -4.8%; ADP-Glo interf: -6.6%

What do the screens show for `Cc1ccn2c(NC3CCCC3)c(-c3cccs3)nc2c1`?
POLI inh: -15.4%; Pol eta inh: -7.4%; FEN1 inh: -13.0%; Pol beta inh: 1.8%; PI5P4K alpha inh: -65.5*; Pol kappa inh: -4.5%; ADP-Glo interf: -4.8%

What do the screens show for `Cc1nnc(-c2ccccc2)nc1N(C)C`?
POLI inh: 114.8%; Pol eta inh: -22.4%; FEN1 inh: 3.1%; Pol beta inh: 8.3%; PI5P4K alpha inh: -68.1*; Pol kappa inh: -1.4%; ADP-Glo interf: -1.7%

Results for Cc1cc(O)c(C(C)C)cc1N=Cc1ccc(N(C)C)cc1 ?
POLI inh: inconclusive; Pol eta inh: -21.1%; FEN1 inh: 9.5%; PI5P4K alpha inh: -15.7; Pol kappa inh: -13.2%

How did O=C(c1csnn1)N1CCC2(CCCN(c3ccncc3)C2)CC1 do in these assays?
Pol kappa inh: -9.3%[60.1 µM]

Results for O=C(COc1ccc(Cl)cc1)Nc1cccc(S(=O)(=O)NC2=NCCCCC2)c1 ?
POLI inh: 16.5%; Pol eta inh: -19.3%; FEN1 inh: -0.5%; PI5P4K alpha inh: -0.2; Pol kappa inh: -4.6%

Results for O=C(Nc1cc(S(=O)(=O)N2CCOCC2)ccc1N1CCCC1)c1ccc(Cl)cc1 ?
POLI inh: 16.1%; Pol eta inh: -6.3%; FEN1 inh: -2.5%; PI5P4K alpha inh: -50.9*; Pol kappa inh: -13.7%; ADP-Glo interf: 0.1%

Results for Nc1cc2[nH]c(=O)c3ccccc3c2cc1[N+](=O)[O-] ?
POLI inh: -13.8%; Pol eta inh: inconclusive; FEN1 inh: inconclusive; PI5P4K alpha inh: -4.4; Pol kappa inh: -27.1%

What do the screens show for `O=C(O)c1ccc(Cl)c(S(=O)(=O)N(Cc2ccccc2)c2ccccc2)c1`?
POLI inh: 18.4%; Pol eta inh: -15.7%; FEN1 inh: 3.3%; Pol beta inh: -0.5%; PI5P4K alpha inh: -0.4; Pol kappa inh: -9.0%

What do the screens show for `COCC(=O)OCC(=O)N1N=C(c2ccc(Cl)cc2)CC1c1ccco1` (stereo unspecified)?
POLI inh: 63.9%; Pol eta inh: -8.9%; FEN1 inh: -6.7%; Pol beta inh: -0.8%; PI5P4K alpha inh: 8.0; Pol kappa inh: -5.1%

What do the screens show for `COc1ccccc1Cc1c(-c2ccco2)nc2ccc(Br)cn12`?
PI5P4K alpha inh: -56.1*; ADP-Glo interf: -5.0%

What do the screens show for `Cc1cccc(C)c1NC(=O)C(c1ccccc1)n1c(=O)c(-c2ccco2)nc2ccccc21` (stereo unspecified)?
PI5P4K alpha inh: -51.8*; ADP-Glo interf: -4.2%

Results for CCc1ccc2occ(CC(=O)Nc3ccc(OC)c(Cl)c3)c2c1 ?
POLI inh: 5.2%; FEN1 inh: -9.4%; Pol beta inh: -16.7%; Pol kappa inh: -21.5%

How did O=C(NC1CC1)C1=C[C@@H](c2c[nH]c3ccccc23)C[C@@H](OCc2ccc(CO)cc2)O1 do in these assays?
POLI inh: inconclusive; Pol eta inh: -2.1%; FEN1 inh: -1.3%; Pol beta inh: 3.1%; PI5P4K alpha inh: -50.5*; Pol kappa inh: -13.1%; ADP-Glo interf: -6.9%

How did CCc1nc2ccc(C(=O)NCCc3ccco3)cc2nc1CC do in these assays?
POLI inh: -20.4%; Pol eta inh: -7.4%; FEN1 inh: 1.3%; Pol beta inh: -2.9%; PI5P4K alpha inh: -2.2; Pol kappa inh: -1.4%

Results for CC(C(=O)Nc1cc([N+](=O)[O-])ccc1Cl)N1CCN(c2ccc(O)cc2)CC1 (stereo unspecified) ?
POLI inh: inconclusive; Pol eta inh: inconclusive; FEN1 inh: -13.4%; Pol beta inh: inconclusive; PI5P4K alpha inh: -66.0*; Pol kappa inh: inconclusive; ADP-Glo interf: 2.9%

How did CCOc1ccc(NC(=O)c2cc(=O)[nH]c3ccccc23)cc1 do in these assays?
POLI inh: 156.5%; Pol eta inh: 7.3%; FEN1 inh: 0.5%; Pol beta inh: 13.6%; PI5P4K alpha inh: -51.4*; Pol kappa inh: 5.5%; ADP-Glo interf: -5.7%

How did CCc1sc(C(=O)Nc2ccc3c(c2)OCO3)cc1C do in these assays?
POLI inh: inconclusive; Pol eta inh: inconclusive; FEN1 inh: -15.4%; PI5P4K alpha inh: -71.8*; Pol kappa inh: -32.6%; ADP-Glo interf: 5.4%

How did O=C(COC(=O)CCc1nc2ccccc2c(=O)[nH]1)Nc1ccc(Cl)cn1 do in these assays?
POLI inh: 62.2%; Pol eta inh: -34.4%; FEN1 inh: 0.5%; Pol beta inh: 3.1%; PI5P4K alpha inh: -55.3*; Pol kappa inh: -4.1%; ADP-Glo interf: 0.9%

Results for CCCN(C(=O)c1cc(-c2ccco2)nc2ccccc12)c1c(N)n(Cc2ccccc2)c(=O)[nH]c1=O ?
POLI inh: 20µM*; Pol eta inh: 15.8µM*; FEN1 inh: -16.7%; PI5P4K alpha inh: -59.0*; Pol kappa inh: -44.6%; ADP-Glo interf: -3.8%

Results for CC(=O)N1CCc2cc(Br)cc(S(=O)(=O)CCC(=O)N3CCN(c4ccccc4Cl)CC3)c21 ?
POLI inh: 3.1%; Pol eta inh: -11.3%; FEN1 inh: 0.2%; Pol beta inh: 10.0%; Pol kappa inh: -20.3%

Results for COc1ccccc1-c1ccc(Nc2ccc(C(=O)N3CCOCC3)cc2)nn1 ?
POLI inh: -0.8%; Pol eta inh: -16.7%; FEN1 inh: -0.2%; Pol beta inh: -8.5%; PI5P4K alpha inh: 4.8; Pol kappa inh: -1.8%

What do the screens show for `CCOc1ccc(C2/C(=C(\O)c3cccc(OC)c3)C(=O)C(=O)N2c2ccccn2)cc1OC` (stereo unspecified)?
POLI inh: inconclusive; Pol eta inh: 6.3%; FEN1 inh: -25.1%; Pol beta inh: -15.7%; PI5P4K alpha inh: -4.8; Pol kappa inh: inconclusive

What do the screens show for `O=[N+]([O-])c1cc(S(=O)(=O)C(F)(F)F)ccc1Sc1nc2ccccc2s1`?
POLI inh: 6.9%; Pol eta inh: -9.1%; FEN1 inh: -20.8%; Pol beta inh: 29.2%; PI5P4K alpha inh: -6.1; Pol kappa inh: -4.3%

What do the screens show for `COc1cc2c(NC3CCN(C)CC3)nc(N3CCN(C)CC3)nc2cc1OCCCN(C)C`?
POLI inh: inconclusive; FEN1 inh: inconclusive; Pol kappa inh: -20.1%

How did CC(C)Nc1nc(NC(C)C)nc(SCC(N)=O)n1 do in these assays?
POLI inh: 125.9%; Pol eta inh: -9.0%; FEN1 inh: 4.3%; Pol beta inh: -7.6%; PI5P4K alpha inh: 1.7; Pol kappa inh: 2.2%

How did O=C(COC(=O)Cc1ccsc1)Nc1cccc(F)c1 do in these assays?
POLI inh: -2.6%; Pol eta inh: -7.0%; FEN1 inh: -5.3%; PI5P4K alpha inh: -55.8*; Pol kappa inh: -8.7%; ADP-Glo interf: -2.2%

Assay outcomes as filed in PubChem BioAssay.
